# Measurements reported in article PMC4336329 (PLoS ONE, 2015).
# Screen size: about 310,000 compounds; about 14,000 (4.5%) showed an effect of 50% or more. Effects have a minus sign here. The list comes from a sample in which strong results are over-represented; it also holds similar structures and randomly drawn compounds.
# Biological target: human ether-à-go-go-related gene (hERG) potassium channel (human, UniProt Q12809)
# Test: primary screen, population patch clamp on CHO cells stably expressing hERG; higher = less effect of the substance
# 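Note: peak tail current of the secondary pulse compared with the same well before compound.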
# Chain of human ether-à-go-go-related gene (hERG) potassium channel (Q12809 whole entry, looked up): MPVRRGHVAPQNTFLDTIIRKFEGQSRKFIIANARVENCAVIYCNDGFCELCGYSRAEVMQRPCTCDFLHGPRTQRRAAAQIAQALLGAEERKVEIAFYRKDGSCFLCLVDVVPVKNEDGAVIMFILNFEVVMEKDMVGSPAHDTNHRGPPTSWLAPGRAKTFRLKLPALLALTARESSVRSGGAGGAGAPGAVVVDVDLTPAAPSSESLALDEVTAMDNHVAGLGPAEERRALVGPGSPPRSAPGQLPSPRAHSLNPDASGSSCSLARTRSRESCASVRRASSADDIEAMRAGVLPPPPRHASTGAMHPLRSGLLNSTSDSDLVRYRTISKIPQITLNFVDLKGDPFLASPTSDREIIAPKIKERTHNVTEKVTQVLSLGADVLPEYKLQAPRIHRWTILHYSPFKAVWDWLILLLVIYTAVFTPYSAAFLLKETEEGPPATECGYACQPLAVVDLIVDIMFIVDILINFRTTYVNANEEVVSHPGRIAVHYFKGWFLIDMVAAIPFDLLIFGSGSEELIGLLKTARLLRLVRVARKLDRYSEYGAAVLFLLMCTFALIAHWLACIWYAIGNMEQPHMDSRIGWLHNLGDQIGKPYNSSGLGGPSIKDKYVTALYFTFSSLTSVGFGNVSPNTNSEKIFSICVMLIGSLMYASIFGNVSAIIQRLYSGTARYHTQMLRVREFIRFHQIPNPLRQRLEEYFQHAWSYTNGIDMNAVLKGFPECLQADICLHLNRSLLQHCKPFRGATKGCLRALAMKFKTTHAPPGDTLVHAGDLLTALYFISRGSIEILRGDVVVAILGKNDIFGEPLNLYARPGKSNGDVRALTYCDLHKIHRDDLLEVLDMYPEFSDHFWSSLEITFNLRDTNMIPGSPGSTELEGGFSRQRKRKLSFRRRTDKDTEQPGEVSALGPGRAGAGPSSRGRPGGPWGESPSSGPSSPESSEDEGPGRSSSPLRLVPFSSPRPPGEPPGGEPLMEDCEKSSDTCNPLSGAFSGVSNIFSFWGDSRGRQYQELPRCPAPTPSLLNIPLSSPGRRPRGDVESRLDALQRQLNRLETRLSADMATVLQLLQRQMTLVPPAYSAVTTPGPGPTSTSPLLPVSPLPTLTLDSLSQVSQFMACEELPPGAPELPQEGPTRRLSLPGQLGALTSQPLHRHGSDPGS
row,Compound,"hERG current change (%, negative = inhibition) at 10uM"
1,Cc1ccc(C(C(=O)NC2CCCCC2)N(C(=O)c2csnn2)C2CC2)cc1 (stereo not drawn),-9.75%
2,O=C1CC(=C(c2ccccc2)c2ccccc2)C(=O)N1CCCN1CCN(c2cccc(Cl)c2)CC1,1.35%
3,Cc1onc(-c2c(Cl)cccc2Cl)c1NC(=O)NNc1ccccn1,-11.7%
4,CCCc1cc(=O)oc2cc(C)cc(OCC(=O)NCCN3CCOCC3)c12,6.05%
5,Cc1cc(C(=O)NCC(=O)OCC(=O)NCC2CCCO2)ccc1[N+](=O)[O-] (stereo not drawn),15.3%
6,CCCCc1ccc(NC(=O)CSc2nc(=O)n(CCN3CCOCC3)c3c2CCC3)cc1,-66.5%
7,COC(=O)CSc1ccsc1C(=O)O,5.72%
8,CN(CC(O)COCc1ccccc1F)C1CCCCC1 (stereo not drawn),-14.6%
9,COC(=O)c1nn(-c2ccc(OC)cc2)c(=O)cc1NN,26.7%
10,CCC(Cc1ccccc1)NC(=O)CN(C)S(=O)(=O)c1ccc2c(c1)c(=O)n(C)c(=O)n2C (stereo not drawn),-23.5%
11,O=C(C1CCCCC1)N1CC(=O)N2CCc3ccccc3C2C1 (stereo not drawn),10.2%
12,CC(=O)c1cccc(NC(=O)c2cc(-c3cccs3)on2)c1,27%
13,CC1CCN(CCOCCOc2ccc(Br)cc2Cl)CC1.O=C(O)C(=O)O,-75.5%
14,CN(C)c1ncc(CN2CCC(CO)(CCCc3ccccc3)CC2)s1,-51.3%
15,O=C(CSc1nnc(COc2ccc(Br)cc2)o1)N1CCOCC1,-17%
16,CS(=O)(=O)N(Cc1ccc(C(=O)NN=C2CCCC2)cc1)c1ccccc1,8.63%
17,CCC1CCCN1Cn1cnc2c([nH]c3ccc(OC)cc32)c1=O (stereo not drawn),-62.6%
18,COc1ccc(CCNCC(O)COc2cccc(Br)c2)cc1 (stereo not drawn),-50%
19,COCCCN1C(=O)C(=O)/C(=C(/O)c2ccccc2)C1c1ccc(N(C)C)cc1 (stereo not drawn),12.8%
20,O=C(NCCc1nc2ccccc2[nH]1)/C(=C/c1ccco1)NC(=O)c1ccccc1Br,-64.9%
21,CCOc1cccc2sc(N(CCN(C)C)C(=O)c3ccc4ccccc4c3)nc12.Cl,-51.5%

row,Compound,"hERG current change (%, negative = inhibition) at 10uM"
1,CCOc1cccc(OCCCCN2CCCCC2)c1,-38.1%
2,COc1ccc(Cl)cc1NC(=O)NCC1CCN(C(=O)OC(C)(C)C)CC1,4.67%
3,Cc1cc(NC(=O)CSCC(=O)N2CCN(c3cccc(C(F)(F)F)c3)CC2)no1,-11.3%
4,COc1ccc(/C=N/NC(=O)c2cccc(Br)c2)cc1CSc1ccccn1,2.67%
5,CCn1c(=O)cc(SCC(=O)NCCC2=CCCCC2)c2ccccc21,-6.46%
6,Cc1ccc2nc(NCCc3ccc(Cl)cc3)c3nncn3c2c1,8.75%
7,C[n+]1ccccc1COc1ccc(C(C)(C)C)cc1.Cc1ccc(S(=O)(=O)[O-])cc1,2.84%
8,O=C(CCN1CCCCC1)N/N=C/c1ccc(Br)cc1,-77.8%
9,COc1ccc(NC(=O)c2csc3c2CCCCC3)c(OC)c1,-6.93%
10,CCNC(=O)CSc1nnc(-c2cccc(S(=O)(=O)N(CC)CC)c2)n1CCc1ccccc1,-9.82%
11,CCOC(=O)C1(CCOc2ccccc2)CCN(Cc2ccc(F)c(OC)c2)CC1,-35.3%
12,Cc1ccc(NC(=O)c2cccc3c2-c2ccccc2C3=O)cc1C,-9.58%
13,COc1ccccc1N(C)S(=O)(=O)c1ccc(C(=O)NCc2ccc3c(c2)OCO3)cc1,4.2%
14,N#Cc1nc(-c2ccccc2F)oc1N1CCN(C(=O)c2ccco2)CC1,-18.2%
15,C[n+]1c(-c2ccccc2)sc2ccccc21.[O-][Cl+3]([O-])([O-])[O-],23.1%
16,COc1ccc(C(=O)N2CCC(C(=O)Nc3cccc(C)c3)CC2)cc1OC,-38.9%
17,CCOC(=O)CCCn1ncn2c(cc3occc32)c1=O,-0.3%
18,COc1ccc(-c2c3c(=O)n(C)c(=O)n(C)c3cn2N2CCOCC2)cc1,-52.3%
19,O=C(Nc1cccc(Cl)c1)c1cnn2cccnc12,7.19%
20,C/C=C(\C)C(=O)OC1c2c(ccc3ccc(=O)oc23)OC(C)(C)C1OC(C)=O (stereo not drawn),-72.5%
21,CCOC(=O)C1CCCN(C(=O)c2sc3nc(-c4ccc(F)cc4)cn3c2C)C1 (stereo not drawn),-72.9%

row,Compound,"hERG current change (%, negative = inhibition) at 10uM"
1,COc1ccc(CNC(=O)C(=O)NCC2OCCN2S(=O)(=O)c2ccc(F)cc2)cc1 (stereo not drawn),-3.41%
2,COC(=O)c1c(NC(=O)c2ccc([N+](=O)[O-])o2)sc2c1CCN(C(C)C)C2.Cl,-25.1%
3,CC(C)(C)c1ccc(OCCC(=O)OCC(=O)NC(=O)NC2CCCC2)cc1,10.7%
4,O=C(CN1CCN(CCC(=O)Nc2ccccc2F)CC1)Nc1ccc(Cl)cc1,-76.8%
5,O=C(Nc1ccccc1N1CCN(C(=O)c2ccccc2)CC1)c1cc2ccccc2o1,9.86%
6,COc1ccc(-n2ncc3c2CC(C)(C)CC3NC(=O)CCn2cncn2)cc1 (stereo not drawn),-42.2%
7,COc1ccc(NC(=O)CN(C)C(=O)c2ccc(NS(=O)(=O)c3ccc(C)c([N+](=O)[O-])c3)cc2)cc1,-2.55%
8,COc1cc(C2NC(=O)NC(C)=C2C(C)=O)cc(OC)c1OC (stereo not drawn),9.41%
9,COc1ccc(NC(=O)c2ccc(OC)cc2)cc1,-30%
10,CCOC(=O)Nc1ccccc1C(=O)Nc1cc(C)cc(C)c1,28.9%
11,CC1CCCN(S(=O)(=O)c2ccc(CN3C(=O)c4cccnc4C3=O)cc2)C1 (stereo not drawn),-58%
12,COc1cccc(C2CC(c3ccccc3Cl)n3nc(N)nc3N2)c1 (stereo not drawn),-9.01%
13,COc1ccc(NC(=O)NCCCN2CCc3ccccc3C2)cc1,-69.2%
14,COc1ccc(C)cc1NC(=O)c1cc2c(s1)CCC2,-5.71%
15,CCOC(=O)c1sc(NC(=O)c2ccc3ncsc3c2)nc1C,10.8%
16,Cc1ccc2[nH]cc(CCNS(=O)(=O)c3ccc(F)cc3)c2c1,-4.39%
17,Cc1ccccc1CC1(CO)CCCN(C(=O)Cc2c(F)ccc(F)c2F)C1 (stereo not drawn),-0.736%
18,Cc1sc2ncnc(OCC(=O)NCc3cccs3)c2c1C,6.03%
19,COc1ccc(NC(=O)c2ccccc2NC(=O)CSc2ccc(Cl)cc2)cc1,3.21%
20,Cc1cc(NC(=O)CSc2nnc(-c3ccncc3)n2Cc2ccccc2)n(-c2ccccc2)n1,-58.8%
21,O=C(CSc1nnc(-c2ccc(S(=O)(=O)N3CCCC3)cc2)o1)NCc1ccco1,-7.57%

row,Compound,"hERG current change (%, negative = inhibition) at 10uM"
1,CCOC(=O)N1CCC(N2Cc3cccc(C(=O)Nc4c(C)cccc4CC)c3C2=O)CC1,-77.1%
2,Cc1ccc(CNC(=O)CN2C(=O)COc3ccc(C)cc32)cc1,-5.06%
3,COc1cccc(N(CC(=O)NCc2ccco2)C(=O)CCC(=O)Nc2nccs2)c1,1.6%
4,CCN(CC)CCOC(=O)c1ccc(N)cc1.Cl,2.06%
5,Cc1cc(NC(=O)c2cnn3cccnc23)n(-c2ccccc2)n1,-61.8%
6,Cc1ncoc1C(=O)Nc1cccc(Cl)c1,-7.91%
7,CCC(Sc1nc(C)cc(=O)[nH]1)C(=O)Nc1sc2c(c1C#N)CCCC2 (stereo not drawn),-19.1%
8,CC(C)Oc1ccc(/C=C(\NC(=O)/C=C/c2ccco2)C(=O)NCCc2nc3ccccc3[nH]2)cc1,-28.6%
9,O=C(c1cccc(NS(=O)(=O)c2cccc([N+](=O)[O-])c2)c1)N1CCOCC1,24.3%
10,Cc1ccc(-c2noc(CCC(=O)NCCN3CCOCC3)n2)cc1,4.65%
11,CCOc1cccc2c1OC1(C)CC2NC(=O)N1c1cccc(C(=O)N2CCN(c3ccccn3)CC2)c1 (stereo not drawn),-1.89%
12,CCOC(=O)N1CCc2c(sc(NC(=O)CCS(=O)(=O)c3ccccc3)c2C(N)=O)C1,-10.8%
13,O=C1CSC(c2ccccc2[N+](=O)[O-])N1CCc1ccccc1 (stereo not drawn),-41%
14,CCCOC(=O)C1=C(C)NC2=C(C(=O)C(C(=O)OC)C(C)C2)C1c1ccc(N(CC)CC)cc1 (stereo not drawn),-5.21%
15,COc1ccc(/C(C)=N/NC(=O)c2cc(-c3cccnc3)nc3ccccc23)cc1,10.6%
16,Cn1c(=O)c2c(nc(N3CCc4ccccc4C3)n2C)n(C)c1=O,7.62%
17,Cc1cccc(CNC(=O)c2ccc3c(c2)N(C)CCS3)c1,-59.4%
18,COc1ccccc1C(=O)OCC(=O)Nc1cc(S(=O)(=O)N2CCOCC2)ccc1N1CCCC1,-7.82%
19,Cc1c(Cl)cccc1NC(=S)NC(=O)c1cncc(Br)c1,17.6%
20,CCn1c(SCC(=O)NCc2ccc3c(c2)OCO3)nnc1-c1cccs1,-23.1%
21,CCN(CC)C(=O)c1ccc(NC(=O)c2cccc(C(F)(F)F)c2)cc1,4.47%
